Measured values taken from the supplement of paper PMC10981050.
Where “and” joins values, the source holds several entries; their conditions need not be identical. Equal entries are not always repeated. Structures can show the parent of a compound that is named as a salt.

Legend:
Assay in all cases: cell viability relative to vehicle control; higher = less cytotoxic
Conditions in all cases: 10 µM
[1] = tested on: K562
Summary of the method: (§1)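 Each screen used CRISPR-edited mutant and wild-type clones from four leukaemia lines. Compounds were acoustically dispensed at a single 10 µM dose, and CellTiter-Glo luminescence was read after 48 h with the supernatant first removed. Viability was analysed in Genedata Screener and given as percent of the on-plate vehicle control.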

[2] = tested on: MARIMO
Summary of the method: as §1

[3] = tested on: MOLM14
Summary of the method: as §1

[4] = tested on: OCI-AML2
Summary of the method: as §1

| Compound | cell viability ([1]; SRSF2 genotype: SRSF2 P95H/wt) | cell viability ([1]; SRSF2 genotype: SRSF2 wt/wt) [%] | cell viability ([2]; SRSF2 genotype: SRSF2 P95H/wt) [%] | cell viability ([2]; SRSF2 genotype: SRSF2 wt/wt) [%] | cell viability ([3]; SRSF2 genotype: SRSF2 P95H/wt) [%] | cell viability ([3]; SRSF2 genotype: SRSF2 wt/wt) [%] | cell viability ([4]; SRSF2 genotype: P95H/wt) [%] | cell viability ([4]; SRSF2 genotype: wt/wt) [%] |
| --- | --- | --- | --- | --- | --- | --- | --- | --- |
| CN(C(=O)CNC(=O)/C=C/c1cccc(Cl)c1)C1CCS(=O)(=O)CC1 | 35.4% and 33% | 28.4 | 103 | 104 | 105 | 86 | 101 | 104 |
| CCn1cc(-c2cccc(C(F)(F)F)c2)c2sc(C(=N)NC3CCS(=O)(=O)CC3)cc2c1=O | 68.1% and 71.5% | 69.9 | 55.8 | 45.3 | 27 | 32.3 | 22.6 | 42.1 |
| CCCCN1CCCC[C@H]1C(=O)Nc1c(C)cccc1C [Levobupivacaine HCl] | 82.7% and 79.1% | 80.2 | 82.3 | 85.1 | 83.5 | 88.7 | 82.3 | 90.8 |
| COc1cc(C=O)c([N+](=O)[O-])cc1OC | 104% | 110 | 95.3 | 92.6 | 95.8 | 109 | 111 | 125 |
| N/C(=N\N=C\c1ccc(Cl)cc1)N/N=C/c1ccc(Cl)cc1 [Robenidine Hydrochoride] | 70.9% and 65.6% | 67.4 | 65.7 | 67.8 | 59.2 | 65.9 | 60.2 | 73.3 |
| O=C1CN(/N=C/C=C/c2ccc([N+](=O)[O-])o2)C(=O)N1 [Furagin] | 105% and 103% | 104 | 93.7 | 107 | 105 | 108 | 101 | 108 |
| CN1CCC[C@H]1c1cccnc1 [nicotine ditartrate] | 101% and 97.3% | 97.6 | 105 | 117 | 99.1 | 101 | 95.6 | 106 |
| COc1cc2c(cc1OC)[C@@H](Cc1ccc(O)c(Oc3cc4c(cc3OC)CCN(C)[C@@H]4Cc3ccc(O)cc3)c1)N(C)CC2 [Liensinine] | 86.6% and 83% | 78.5 | 63.3 | 74.6 | 69.1 | 83.3 | 63.2 | 59.9 |
| CNC(=O)c1cc(Oc2ccc3nc(N[C@@H]4CCCC[C@H]4O)sc3c2)ccn1 | 87.4% and 93.2% | 89.4 | 100 | 99.1 | 89.2 | 99.5 | 90 | 83.2 |
| Cc1ccc2c(=O)c3cccc(CC(=O)O)c3oc2c1C [DMXAA (Vadimezan)] | 90% and 87.7% | 90.5 | 89.9 | 102 | 85.4 | 87.8 | 88.9 | 93.1 |
| Nc1cccc2c1CN(C1CCC(=O)NC1=O)C2=O (stereo unspecified) [Lenalidomide (CC-5013)] | 98.2% and 96.6% | 94.8 | 97.1 | 101 | 91.3 | 93.5 | 118 | 113 |
| Cc1cc(C(=O)O)n[nH]1 | 108% and 101% | 103 | 104 | 111 | 96.4 | 111 | 101 | 104 |
| CN1CCc2c(c3ccccc3n2Cc2ccc(C(=O)NO)cc2)C1 [Tubastatin A hydrochloride] | 77.4% and 88.8% | 84.6 | 67 | 66.5 | 43.8 | 43.6 | 51.1 | 49.9 |
| Nc1ncnc2c1nc(Br)n2[C@@H]1O[C@@H]2COP(=O)(O)O[C@H]2[C@H]1O [8-Bromo-cAMP] | 66.5% and 72.5% | 66.5 | 86.2 | 96.1 | 65.9 | 60 | 79.8 | 93.2 |
| O=C(O)CCc1ccc(NCc2cccc(Oc3ccccc3)c2)cc1 | 94.2% and 89.7% | 111 | 82.4 | 93.1 | 94.2 | 95.7 | 91 | 92.7 |
| O=C(NCc1cccc(O)c1)Nc1nc(-c2ccncc2)cs1 | 92% and 95.8% | 106 | 65.6 | 85.8 | 25.3 | 60.8 | 18.8 | 27.6 |
| C[C@H](CCC(=O)O)[C@H]1CC[C@H]2[C@@H]3[C@H](O)C[C@@H]4C[C@H](O)CC[C@]4(C)[C@H]3C[C@H](O)[C@]12C [Cholic acid] | 94.2% and 93.3% | 100 | 91.6 | 98 | 98.9 | 97.6 | 98.5 | 98.9 |
| CC(=O)NC(CC(C)C)C(=O)O (stereo unspecified) [Acetylleucine] | 91.4% and 98.5% | 97 | 103 | 93.4 | 101 | 94.8 | 92.2 | 95.4 |
| COc1ccccc1C(=O)Nc1cc2c(cc1N1CCCC1)n(C)c(=O)n2C | 91.5% and 100% | 92 | 84.1 | 95.3 | 79.4 | 83.4 | 63.5 | 69.2 |
| CN(Cc1ccc(C(C)(C)C)cc1)Cc1cccc2ccccc12 [Butenafine HCl] | 97% and 102% | 91.6 | 84.1 | 105 | 93.4 | 98 | 85.5 | 101 |
| CC/C(=C(\c1ccccc1)c1ccc(OCCN(C)C)cc1)c1ccccc1 [Tamoxifen Citrate (Nolvadex)] | 82.2% and 76.4% | 93 | 80 | 74.3 | 74.5 | 81.8 | 69.7 | 74.5 |

| Compound | cell viability ([1]; SRSF2 genotype: SRSF2 P95H/wt) | cell viability ([1]; SRSF2 genotype: SRSF2 wt/wt) [%] | cell viability ([2]; SRSF2 genotype: SRSF2 P95H/wt) [%] | cell viability ([2]; SRSF2 genotype: SRSF2 wt/wt) [%] | cell viability ([3]; SRSF2 genotype: SRSF2 P95H/wt) [%] | cell viability ([3]; SRSF2 genotype: SRSF2 wt/wt) [%] | cell viability ([4]; SRSF2 genotype: P95H/wt) [%] | cell viability ([4]; SRSF2 genotype: wt/wt) [%] |
| --- | --- | --- | --- | --- | --- | --- | --- | --- |
| C/C(=C\C(=O)OCCCCCCCCC(=O)O)C[C@@H]1OC[C@H](C[C@@H]2O[C@H]2[C@@H](C)[C@H](C)O)[C@@H](O)[C@H]1O [Mupirocin calcium] | 90.7% and 86.2% | 87.5 | 84.3 | 97.9 | 94.2 | 93.4 | 97.3 | 93.5 |
| COc1ccc2c(Oc3ccc(NC(=O)c4c(C)n(CC(C)(C)O)n(-c5ccccc5)c4=O)nc3)ccnc2c1 | 46% and 69.9% | 50 | 84.8 | 97.3 | 11 | 10.7 | 27.8 | 35.9 |
| CCN(CC)c1ccc(C=NNC(=O)c2ccc(O)cc2)cc1 | 46.8% and 47.9% | 51.9 | 53.8 | 52.2 | 56.2 | 49.9 | 70.1 | 69.3 |
| O=S(=O)(c1cccc2cnccc12)N1CCCNCC1 [Fasudil HCl (HA-1077)] | 97.2% and 90.4% | 94 | 81.6 | 92.8 | 75 | 94.4 | 70.3 | 75.3 |
| CN(C)CCSSCCNC(=O)C1CCN(C(=O)CSc2ccc(Cl)cc2)CC1 | 82% and 85.7% | 81.6 | 68 | 86.9 | 91.8 | 95.1 | 89.8 | 79.5 |
| Cc1noc(NS(=O)(=O)c2ccc(N)cc2)c1C [Sulfisoxazole] | 106% and 97.9% | 107 | 98.5 | 104 | 97.6 | 103 | 98.5 | 104 |
| COc1cc2c(Oc3ccc4[nH]c(C)cc4c3F)ncnc2cc1OCCCN1CCCC1 [Cediranib (AZD2171)] | 4.41% and 2.97% | 11.7 | 55.1 | 48.3 | 2.27 | 1.47 | 9.24 | 21.7 |
| C[C@@H]1O[C@@H](OC[C@H]2O[C@@H](Oc3c(-c4ccc(O)c(O)c4)oc4cc(O)cc(O)c4c3=O)[C@H](O)[C@@H](O)[C@@H]2O)[C@H](O)[C@H](O)[C@H]1O [Rutin (Rutoside)] | 106% and 105% | 109 | 108 | 106 | 105 | 103 | 105 | 115 |
| CC1(C)O[C@H]2CC(=O)OC[C@]23[C@H]2CC[C@@]4(C)[C@H](c5ccoc5)OC(=O)[C@H]5O[C@]54[C@]2(C)C(=O)C[C@@H]13 [Limonin] | 98% and 110% | 109 | 97.3 | 109 | 102 | 109 | 111 | 102 |
| CN(C)CCC=C1c2ccccc2CCc2ccccc21 [Amitriptyline HCl] | 83.3% and 90.4% | 88.2 | 77.1 | 83 | 79 | 89.7 | 80.7 | 89.2 |
| N=C1S/C(=C\c2ccc(-c3ccc4c(c3)C(=O)NC4=O)o2)C(=O)N1c1ccc(Br)cc1 [Bioymifi] | 95.1% and 88.2% | 87.4 | 99 | 101 | 90.1 | 93.1 | 96.6 | 93.1 |
| C[C@H](Cc1cc2c(c(C(N)=O)c1)N(CCCO)CC2)NCCOc1ccccc1OCC(F)(F)F [Silodosin] | 81.7% and 88.2% | 87.5 | 86.2 | 85.6 | 87.2 | 89.5 | 74.7 | 80 |
| CN1CCN(c2nc(C3=C(c4c[nH]c5ccccc45)C(=O)NC3=O)c3ccccc3n2)CC1 [Sotrastaurin (AEB071)] | 88.8% and 91.3% | 81.6 | 72.4 | 80.5 | 30.8 | 21.6 | 32.8 | 50.3 |
| O=C(O)c1ccccc1-c1c2cc(Br)c(=O)c(Br)c-2oc2c(Br)c(O)c(Br)cc12 [Eosin Y Disodium] | 97.2% and 95.8% | 90.1 | 96 | 92.8 | 85.3 | 93.6 | 91.7 | 93.4 |
| O=C(Nc1ncc(SCCN2CCCC2)s1)[C@]1(c2ccc(S(=O)(=O)C3CC3)cc2)C[C@H]1C1CCCCC1 | 0.72% and 0.66% | 0.58 | 2.32 | 11.5 | 0.59 | 0.51 | 0.46 | 0.55 |
| Cc1ccc(C(=O)N(CCCN)[C@@H](c2nc3cc(Cl)ccc3c(=O)n2Cc2ccccc2)C(C)C)cc1 | 0.81% and 1.13% | 0.6 | 0.37 | 0.68 | 0.2 | 0.34 | 0.16 | 0.25 |
| O=C1C(=Cc2ccncc2)CCCC1=Cc1ccncc1 | 7.78% and 5.31% | 20.5 | 1.92 | 0.58 | 2.47 | 0.31 | 0.15 | 0.12 |
| O=C1[C@H](CC[C@H](O)c2ccc(F)cc2)[C@@H](c2ccc(O)cc2)N1c1ccc(F)cc1 [Ezetimibe (Zetia)] | 86.1% and 94.8% | 102 | 80.6 | 91 | 82.7 | 90.1 | 80.8 | 88.2 |
| COc1ccc(/C=C/C(=O)C2(C(=O)/C=C/c3ccc(OC)c(OC)c3)CCCCC2)cc1OC | 5.82% and 13.9% | 10.6 | 2.25 | 2.73 | 0.4 | 0.31 | 0.35 | 0.43 |
| O=C(O)[C@H]1CSC(c2nc3ccc(O)cc3s2)=N1 [D-Luciferin] | 90.6% and 83.7% | 92.3 | 82.4 | 92.8 | 85.8 | 90.7 | 86.7 | 87.9 |
| COc1ccc2[nH]cc(CCNC(C)=O)c2c1 [Melatonin] | 104% and 109% | 100 | 109 | 101 | 103 | 105 | 118 | 103 |
